Structures can show the parent of a compound that is named as a salt.
How the values were obtained:
Conditions in all cases: incubation time: 27 h, anaerobic, 37 °C;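 for the amine columns active = adjusted P below 0.05 in both replicates with a change the same way and a mean fold change under 0.8 or over 1.25; inactive = the rest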
[1] = system: Clostridium sporogenes DSM 1664; test: growth (OD595) fold change vs plate DMSO controls (fold change (ratio)); higher = more growth
Outline: (§1)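 Each value is the mean of 2 biological replicates, and fold changes above 1.5 were set to NA. The underlying readings were taken at 595 nm from shaken anaerobic mGAM cultures in 96-well plates after 27 h at 37 °C. They were blank-subtracted, corrected for compound background using 20 µM compound solutions in water, and converted to OD with a calibration factor of 5. Growth is the fold change relative to the median of the plate DMSO controls.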

Escherichia coli IAI1 [2] = test: as above
Outline: as §1

[3] = system: Klebsiella aerogenes DSM 30053; test: as above
Outline: as §1

[4] = system: Ruminococcus gnavus DSM 108212; test: as above
Outline: as §1

[5] = system: Klebsiella aerogenes DSM 30053; test: fold change of Histamine concentration vs plate DMSO controls (fold change (ratio)); higher = more amine produced, active = hit call of the paper (significant change in both replicates, either direction)
Outline: (§2)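 Each value is the fold change relative to DMSO-only wells on the same plate. Four gut bacterial strains were grown anaerobically in mGAM at 37 °C for 27 h in 80 µL wells, starting at OD 0.1 before a 1:1 dilution, with compounds at 20 µM final (sweeteners 50 µM). Whole cultures were extracted with cold acetonitrile/methanol containing 0.1% formic acid, centrifuged, and amines were quantified by LC–triple-quadrupole MS (dynamic MRM) against external calibration curves with within-batch drift correction. Values are means of 2 biological replicates.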

[6] = system: Clostridium sporogenes DSM 1664; test: fold change of Tryptamine concentration vs plate DMSO controls (fold change (ratio)); higher = more amine produced, active = hit call of the paper (significant change in both replicates, either direction)
Outline: as §2

[7] = system: Ruminococcus gnavus DSM 108212; test: as above
Outline: as §2

Escherichia coli IAI1 [8] = test: fold change of Putrescine concentration vs plate DMSO controls (fold change (ratio)); higher = more amine produced, active = hit call of the paper (significant change in both replicates, either direction)
Outline: as §2

[9] = system: Klebsiella aerogenes DSM 30053; test: as above
Outline: as §2

Escherichia coli IAI1 [10] = test: fold change of Cadaverine concentration vs plate DMSO controls (fold change (ratio)); higher = more amine produced, active = hit call of the paper (significant change in both replicates, either direction)
Outline: as §2

[11] = system: Klebsiella aerogenes DSM 30053; test: as above
Outline: as §2

[12] = system: Ruminococcus gnavus DSM 108212; test: fold change of 2-Phenylethylamine concentration vs plate DMSO controls (fold change (ratio)); higher = more amine produced, active = hit call of the paper (significant change in both replicates, either direction)
Outline: as §2

Compound	growth [1]	growth (Escherichia coli IAI1 [2])	growth [3]	growth [4]	fold change of Histamine concentration [5]	fold change of Tryptamine concentration [6]	fold change of Tryptamine concentration [7]	fold change of Putrescine concentration (Escherichia coli IAI1 [8])	fold change of Putrescine concentration [9]	fold change of Cadaverine concentration (Escherichia coli IAI1 [10])	fold change of Cadaverine concentration [11]	fold change of 2-Phenylethylamine concentration [12]
COc1ccc2cc([C@@H](C)C(=O)O)ccc2c1 [(R) Naproxen sodium salt] (20 µM)	0.979	1.08	1.07	0.811	1.03 (inactive)	1.07 (inactive)	1.05 (inactive)	0.951 (inactive)	0.974 (inactive)	0.956 (inactive)	1 (inactive)	1.11 (inactive)
C1N2CN3CN1CN(C2)C3 [Methenamine] (20 µM)	0.885	0.986	1.02	1.16	0.978 (inactive)	1.05 (inactive)	1.04 (inactive)	1.01 (inactive)	0.982 (inactive)	1 (inactive)	0.993 (inactive)	1.03 (inactive)
NNCCc1ccccc1 [Phenelzine sulfate] (20 µM)	0.965	0.99	1.02	1.01	1.05 (inactive)	0.921 (inactive)	0.995 (inactive)	1.12 (inactive)	0.977 (inactive)	1.04 (inactive)	1.03 (inactive)	0.911 (inactive)
CC(=O)OC[C@H]1O[C@@H](n2ncc(=O)[nH]c2=O)[C@H](OC(C)=O)[C@@H]1OC(C)=O [Azaribine] (20 µM)	1.22	1.01	1	1.18	0.978 (inactive)	0.997 (inactive)	0.988 (inactive)	1.05 (inactive)	1.04 (inactive)	0.944 (inactive)	1.02 (inactive)	0.96 (inactive)
CN1CCOC(c2ccccc2)c2ccccc2C1 (stereo not drawn) [Nefopam hydrochloride] (20 µM)	1.09	1	0.963	1.09	0.855 (inactive)	1.1 (inactive)	1.02 (inactive)	1.03 (inactive)	0.94 (inactive)	0.943 (inactive)	1.03 (inactive)	1.03 (inactive)
Clc1ccc(C(Cn2ccnc2)OCc2c(Cl)cccc2Cl)c(Cl)c1 (stereo not drawn) [Isoconazole] (20 µM)	0.999	0.858	0.862	0.0371	1 (inactive)	0.846 (inactive)	0.265 (active)	1.01 (inactive)	1.01 (inactive)	0.966 (inactive)	1 (inactive)	0.289 (active)
COCC(=O)Nc1c(I)c(C(=O)NCC(O)CO)c(I)c(C(=O)N(C)CC(O)CO)c1I (stereo not drawn) [Iopromide] (20 µM)	1.27	1.02	1.06	1.02	1.01 (inactive)	1.01 (inactive)	1.11 (inactive)	1.09 (inactive)	0.975 (inactive)	0.989 (inactive)	1.02 (inactive)	1.15 (inactive)
Cc1ccc(-c2cc(C(F)(F)F)nn2-c2ccc(S(N)(=O)=O)cc2)cc1 [Celecoxib] (20 µM)	0.912	1.03	1	1.11	1.09 (inactive)	0.967 (inactive)	0.927 (inactive)	1.03 (inactive)	0.991 (inactive)	1.06 (inactive)	0.99 (inactive)	0.87 (inactive)
OC(CNCC(O)C1CCc2cc(F)ccc2O1)C1CCc2cc(F)ccc2O1 (stereo not drawn) [Nebivolol hydrochloride] (20 µM)	1.15	0.992	0.992	0.785	1.03 (inactive)	0.94 (inactive)	0.882 (inactive)	1.03 (inactive)	1.01 (inactive)	0.955 (inactive)	0.998 (inactive)	0.879 (inactive)
O=C(NCC1CCCCN1)c1cc(OCC(F)(F)F)ccc1OCC(F)(F)F (stereo not drawn) [Flecainide acetate] (20 µM)	0.94	0.991	1.01	0.997	1 (inactive)	0.99 (inactive)	1.03 (inactive)	0.98 (inactive)	0.976 (inactive)	0.987 (inactive)	0.989 (inactive)	1.06 (inactive)
O=C(CO)[C@@H](O)[C@H](O)[C@@H](CO)O[C@H]1O[C@H](CO)[C@@H](O)[C@H](O)[C@H]1O [Leucrose] (50 µM)	0.936	0.999	1.01	0.99	1.02 (inactive)	1.03 (inactive)	0.993 (inactive)	1.05 (inactive)	1 (inactive)	1.02 (inactive)	0.992 (inactive)	0.968 (inactive)
COc1cc(N)cn[n+]1-c1ccccc1 [Amezinium metilsulfate] (20 µM)	1.05	1.04	1.08	1.07	0.987 (inactive)	1.05 (inactive)	1.06 (inactive)	0.969 (inactive)	0.98 (inactive)	1.02 (inactive)	0.995 (inactive)	1.11 (inactive)
COc1ccccc1OCCNCC(O)COc1cccc2[nH]c3ccccc3c12 (stereo not drawn) [Carvedilol] (20 µM)	0.934	0.974	0.98	1.01	0.972 (inactive)	1.03 (inactive)	0.977 (inactive)	0.987 (inactive)	0.98 (inactive)	1.02 (inactive)	0.989 (inactive)	0.998 (inactive)
Clc1ccc(COC(Cn2ccnc2)c2ccc(Cl)cc2Cl)cc1 (stereo not drawn) [Econazole nitrate] (20 µM)	1.35	1.01	1.08	0.481	0.83 (inactive)	0.815 (inactive)	0.357 (active)	1.01 (inactive)	0.963 (inactive)	1.02 (inactive)	1.01 (inactive)	0.404 (active)
Nc1ccn([C@@H]2O[C@H](CO)[C@@H](O)C2(F)F)c(=O)n1 [Gemcitabine] (20 µM)	0.371	0.338	0.294	0	1.07 (inactive)	0.969 (inactive)	0.641 (active)	0.969 (inactive)	1.01 (inactive)	1.02 (inactive)	0.999 (inactive)	0.753 (inactive)
CC(C)(C)NC[C@H](O)COc1cccc2c1CCCC2=O [(-) Levobunolol hydrochloride] (20 µM)	0.999	0.973	0.98	0.872	1.06 (inactive)	1 (inactive)	0.916 (inactive)	1.04 (inactive)	1.03 (inactive)	0.996 (inactive)	1 (inactive)	0.866 (inactive)
CC(C)NCC(O)c1ccc(NS(C)(=O)=O)cc1 (stereo not drawn) [Sotalol hydrochloride] (20 µM)	0.907	0.97	1.2	1.01	0.907 (inactive)	1.03 (inactive)	1.18 (inactive)	0.935 (inactive)	1.06 (inactive)	1.08 (inactive)	1.12 (inactive)	1.36 (inactive)
CC(C)(C)NCC(O)c1cc(O)cc(O)c1 (stereo not drawn) [Terbutaline hemisulfate] (20 µM)	0.98	1.02	1.05	1.11	1.02 (inactive)	1.05 (inactive)	1.06 (inactive)	1.05 (inactive)	0.985 (inactive)	0.932 (inactive)	0.993 (inactive)	1.06 (inactive)
Nc1nc(=O)c2c([nH]1)NC[C@@H](CNc1ccc(C(=O)N[C@@H](CCC(=O)O)C(=O)O)cc1)N2C=O [Folinic acid calcium salt] (20 µM)	0.975	0.979	0.993	0.963	0.976 (inactive)	1.02 (inactive)	0.944 (inactive)	1.05 (inactive)	0.998 (inactive)	0.962 (inactive)	0.999 (inactive)	0.882 (inactive)
CN(C/C=C/c1ccccc1)Cc1cccc2ccccc12 [Naftifine hydrochloride] (20 µM)	1.08	1.21	0.994	0.89	0.999 (inactive)	0.99 (inactive)	0.941 (inactive)	1.08 (inactive)	0.996 (inactive)	1.34 (active)	0.99 (inactive)	1.01 (inactive)
Cc1cc(-n2c(=O)[nH]c(=O)n(C)c2=O)ccc1Oc1ccc(SC(F)(F)F)cc1 [Toltrazuril] (20 µM)	1.1	0.997	1.05	1.09	0.976 (inactive)	0.941 (inactive)	0.792 (inactive)	1.01 (inactive)	1 (inactive)	1.08 (inactive)	1.01 (inactive)	0.81 (inactive)
CN(C)CCCN1c2ccccc2Sc2ccccc21 [Promazine hydrochloride] (20 µM)	1.02	0.959	0.962	1	1.05 (inactive)	1.1 (inactive)	0.823 (inactive)	0.916 (inactive)	0.995 (inactive)	1.03 (inactive)	0.983 (inactive)	0.829 (inactive)
Cc1ccc2c(Cl)cc(Cl)c(O)c2n1 [Chlorquinaldol] (20 µM)	0.726	0.915	0.929	0.448	1.12 (inactive)	0.518 (active)	0.33 (active)	1.17 (inactive)	1.03 (inactive)	1.32 (inactive)	0.978 (inactive)	0.332 (inactive)
Cc1nn(C)c(Oc2ccccc2)c1/C=N/OCc1ccc(C(=O)OC(C)(C)C)cc1 (20 µM)	1.15	1.03	1.02	0.998	0.993 (inactive)	0.918 (inactive)	1.04 (inactive)	1.02 (inactive)	1.06 (inactive)	0.987 (inactive)	1.03 (inactive)	0.974 (inactive)
